{
  "source": "PubChem BioAssay AID435005",
  "about": "(Broad Institute, 2010)",
  "note": "Out of some 300,000 compounds screened, about 2,400 (0.8%) were called active. This excerpt belongs to a sample that is enriched for actives. A number with no mark means an inactive call.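 Rule for the calls: active = Every replicate reaches about 75%, or at least half do and their mean reaches it too (limit read from the data); inconclusive = At least half of replicates reach the limit but their mean does not; inactive = Under half of replicates reach the limit.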",
  "data": [
    {"assay": "inhibitors of cytokine-induced beta cell apoptosis, primary screen, luminescence (AID 435005);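 note: 0% = cytokine-treated negative control wells and 100% = positive control rescue; higher means more ATP so stronger rescue from cytokine killing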", "settings": "INS-1E cytokine-induced death, ATP luminescence, 48 h; hits give high values; concentration not given here", "values": [
      {"smiles": "CCCCCCCCCCCCn1ccc(=N)cc1", "protection from apoptosis": "117% (active)"},
      {"smiles": "CCC(=O)c1ccc(OCC(=O)N2CCN(CC(=O)Nc3ccc(C)cc3)CC2)cc1", "protection from apoptosis": "4.28%"},
      {"smiles": "C[C@]12CC[C@H](O)CC1=C([N+](=O)[O-])CC1C2CC[C@@]2(C)C1CC[C@@H]2O", "note": "(stereo not given in full)", "protection from apoptosis": "-1.49%"},
      {"smiles": "CCOc1cccc(=NC2CCCCC2)c2c(C)[nH]c(C)c12", "protection from apoptosis": "115% (active)"},
      {"smiles": "O=C1C2(Cl)C3(Cl)C4(Cl)C(Cl)(Cl)C5(Cl)C3(Cl)C1(Cl)C5(Cl)C24Cl", "note": "(stereo not given)", "protection from apoptosis": "-14.2%"},
      {"smiles": "C[C@]12CCC3C(CC[C@H]4C[C@@H](O)CC[C@]34C)C1C[C@@H](O)[C@H]2O", "note": "(stereo not given in full)", "protection from apoptosis": "0.154%"},
      {"smiles": "COC(=O)C1=C(c2ccc(F)cc2OCc2ccccc2)C[C@@H]2CC[C@H]1N2C(=O)NCc1ccc(OC)c(OC)c1", "protection from apoptosis": "-1.83%"},
      {"smiles": "Clc1cccc(Cl)c1Cl", "protection from apoptosis": "5.51%"},
      {"smiles": "C[C@]12CCC3C(CC[C@H]4C[C@@H](O)CC[C@]34C)C1CC[C@@H]2O", "note": "(stereo not given in full)", "protection from apoptosis": "1.25%"},
      {"smiles": "COC(=O)C1=C(c2ccccc2OCc2ccccc2)C[C@@H]2CC[C@H]1N2C(=O)NCc1ccc(OC)cc1", "protection from apoptosis": "-9.52%"}
    ]}
  ]
}
